This passage reports Potency results from PubChem BioAssay AID1345083 (National Center for Advancing Translational Sciences (NCATS), 2018).

The campaign covered roughly 94,000 compounds. About 6,200 (6.6%) were called active. A call without a number means that no potency is given here. Not shown: some 31% with an inconclusive outcome. Calls follow the shape of the dose curve; as a rule, active = well fitted inhibition curve with a large enough effect; inconclusive = small, poorly fitted or top-dose-only effect; inactive = flat fitted curve, though single readings scatter. The full list was thinned out, with actives kept by preference.
Potency is read from the fitted curve at half-maximal effect.

The test can be described thus: Cytotoxic Profiling in HEK 293 Cell Line of Diverse Libraries Using Quantitative High-Throughput Screening. Also: nearly all actives have a fitted effect of over 60% in size. The following applies: HEK 293 viability, ATP luminescence (CellTiter-Glo), 48-72 h; series mostly up to 115 µM. Put shortly:
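Luminescence from cellular ATP, measured with CellTiter-Glo, indicates HEK 293 viability. Cells plated at 250 cells/well are treated with compound for 48 or 72 hr at 37 degree Celsius before reagent addition.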
A general note: Cellular ATP, detected with luciferase, serves as a proxy for viable cell number.
Take `Cc1nn(CCO)cc1-c1c(-c2ccccc2)ncn1CC(=O)O`: the Potency entry was “inactive”.

As for `CN1C(=O)CC[C@]2(C(=O)NCc3ccc4c(c3)OCO4)CCCC[C@@H]12`, the Potency entry is “inactive”. The value for `CCNC(=O)N1CCC(n2c(C)cnc2C2CC2)CC1` was “inactive”; that for `O=C(NCc1cccc(F)c1)C1CN(c2ccccc2)C(=O)N1` (configuration not stated) was “inactive”; that for `COc1ccc(-c2cccc(C(=O)NCc3cccc(Cl)c3)c2)nn1` was 79.4 µM (active).

Turning to `CN(CCc1ccccn1)[C@@H]1[C@H](O)[C@H](CO)O[C@@H]1CNS(=O)(=O)c1cccs1`, the Potency result was “inactive”.

Consider `CC1=C[C@@H](CNC2CC2)[C@H](C(C)C)C[C@H]1Cc1nnc(-c2ccc(C)cc2)o1`, for which the Potency is 50.1 µM (active). As for `COc1cccc(-c2cc(C(=O)Nc3cccc(Cl)c3)c3cnn(C)c3n2)c1`, the Potency was 39.8 µM (active). `Cc1ccccc1CNC(=O)C1CCCN(Cc2cccnc2)CCC(=O)NCC1` (configuration not stated): the Potency result was “inactive”. Take `Cc1nnc(-c2cc(-c3ccccc3)ccn2)n1CCc1ccccc1`: the Potency is 89.1 µM (active).

Turning to `Cc1cc(C)cc(-c2ccc(CN3CCCC(NC(=O)c4ccccc4)C3)cc2)c1` (configuration not stated), the Potency is 28.2 µM (active).

On to `O=C(NC1CCCN(c2cc(-c3ccc(Cl)cc3)[nH]n2)C1)c1ccncc1` (configuration not stated), for which the Potency is 39.8 µM (active).

Regarding `CC1=C[C@@H](CNC(=O)CC2(CC(=O)O)CCCC2)[C@H](C(C)C)C[C@H]1Cc1nc2c(C)cccc2[nH]1`, the Potency result was “inactive”. As to `Cc1ccc(S(=O)(=O)N[C@@H]2CCOC[C@H]2OCC(=O)O)cc1`, the Potency result is “inactive”. With `CC(=O)N1CCc2ccc(C(=O)N3CCCCCC3)cc21`, the Potency result was “inactive”. Regarding `COCC(=O)N[C@@H]1CN(Cc2ccccc2OC(C)C)C[C@H]1CO`, the Potency entry is “inactive”.

Take `CC(c1ccon1)N(C)Cc1cnc(S(=O)(=O)C(C)C)n1Cc1ccccc1F` (configuration not stated): the Potency entry was “inactive”.

On to `O=C1NCCCCCCN(C(=O)Cc2cccnc2)[C@@H]2C[C@@H](c3nc(-c4cnccn4)no3)C[C@H]12`, for which the Potency entry is “inactive”. With `COCCC1(NS(C)(=O)=O)CCN(C(=O)c2ccc(C#N)cc2)CC1`, the Potency entry was “inactive”.

On to `COc1ccc2[nH]cc(CCNC(=O)C3CCCN(Cc4ccncc4)CCC(=O)NCC3)c2c1` (configuration not stated), for which the Potency result was “inactive”. `CC(=O)N1CCN(c2cc(-c3noc([C@@H]4CCCN4C4CCC4)n3)ccn2)CC1`: the Potency result was “inactive”. For the molecule `Cc1ccc(CS(=O)(=O)N2CCC(C3CCNC3)CC2)cc1C` (configuration not stated), the Potency was 89.1 µM (active).

As for `Cc1ccccc1C(=O)N1CCN(C(=O)c2nc3cccnc3n(C3CC3)c2=O)CC1`, the Potency result was “inactive”. The same measure for `CCN1CC2(CCN(C(=O)c3cccc(N4CCOCC4)c3)CC2)OC1=O`: “inactive”; for `CNC(=O)[C@@H]1CN(C(=O)c2cnc(C)cn2)C[C@H]1COC`: “inactive”; for `O=C(CCC1CCCC1)N1CCC2(CC1)CC(O)CCO2` (configuration not stated): “inactive”.

Take `COc1ccc(OCC2CN(Cc3cccc(F)c3)[S+](=O)([O-])c3cccnc3O2)cc1` (configuration not stated): the Potency was 28.2 µM (active). The value for `COCCNC(=O)c1cnc2n[nH]c(-c3ccccc3OC)c2n1` was “inactive”. In the case of `COC(=O)c1nc(NC(=O)Cn2nc3c(cc2=O)CCCCC3)sc1C`, the Potency result was “inactive”. The same measure for `O=C(NCCc1ccccc1)c1nc2sccn2c1-c1ccccc1`: “inactive”; for `COc1cc(NC(=O)C2Cn3cccc3C(=O)N2)cc(OC)c1` (configuration not stated): “inactive”. For the molecule `CN(C)CC(O)COc1ccc(CN(C)C2CCSCC2)cc1` (configuration not stated), the Potency result is “inactive”. Consider `CC(C)(C)n1nnnc1C1CC2(CCOCC2)C(=O)N1Cc1cccc(F)c1` (configuration not stated), for which the Potency result is “inactive”. For `O=c1c2ccccc2cnn1CCNC1CCC2(CCNCC2)CC1`, the Potency entry was “inactive”. As for `N#Cc1ccc(S(=O)(=O)N2CC(n3cc(C(=O)NCc4ccccc4)nn3)C2)cc1`, the Potency is 50.1 µM (active). Consider `Cc1ccc(C(=O)N2CCC(c3nn(-c4ccccn4)c(=O)[nH]3)CC2)cc1`, for which the Potency entry is “inactive”. For the molecule `COCc1nc(-c2ccc(NC(=O)Cn3nc4c(cc3=O)CCCC4)cc2)n[nH]1`, the Potency result was “inactive”. Consider `COc1ccc(CC(=O)N2CCc3nc(C4CC4)nc(-c4ccc(O)cc4)c3CC2)cc1`, for which the Potency result is “inactive”.

For `O=C1NC2(CCN(C(=O)c3ccccn3)C2)Oc2ccccc21` (configuration not stated), the Potency entry was “inactive”.

Turning to `CCCn1c(C)cnc1C1CCN(C(=O)C2CCCC2)C1` (configuration not stated), the Potency entry is “inactive”. With `CS(=O)(=O)c1ccc(N2CCN(C(=O)[C@H]3CC[C@@H](N)C3)CC2)c(F)c1`, the Potency result is “inactive”. For `CS(=O)(=O)N1CCC(C2CCN(C(=O)Cc3cccs3)C2)CC1` (configuration not stated), the Potency entry is “inactive”. On to `O=C(c1cnccn1)N1CCC(NCc2cc3n(n2)CCCNC3)CC1`, for which the Potency entry is “inactive”. Turning to `Cc1nn(-c2ccccc2)c2c1C(C)N(C1CCCN(C(=O)c3ccccn3)C1)C2=O` (configuration not stated), the Potency result was “inactive”.

Regarding `O=C(c1ccncc1)N1CCN(c2ccc(Cl)nn2)C(=O)C1`, the Potency result is “inactive”. Take `Oc1ccccc1CN1CCOC[C@H]1c1ncc(-c2ccc(C(F)(F)F)cc2)[nH]1`: the Potency is 70.8 µM (active).

On to `O=C(C[C@@H]1CCNC[C@@H]1Cc1cc(-c2ccc(F)cc2)on1)NCCN1CCOCC1`, for which the Potency result was “inactive”. For the molecule `COCCNC(=O)[C@@H]1C[C@H](Oc2ccccc2)CN1C(=O)C1(c2ccccc2)CC1`, the Potency result was “inactive”. As for `Cc1ccc(-c2cc(N3CCC(CNC(=O)c4ccc(N(C)C)cc4)CC3)n[nH]2)cc1`, the Potency entry is “inactive”. On to `Cc1nnc([C@H]2CCN(Cc3ccc(F)cc3)C2)o1`, for which the Potency entry is “inactive”. On to `CCOc1ncccc1CNC(=O)c1cc(S(N)(=O)=O)ccc1F`, for which the Potency is 79.4 µM (active).

Regarding `Cc1ccc(-c2cccc(CN3CCCC(NC(=O)c4ccc(Cl)cc4)C3)c2)cc1Cl` (configuration not stated), the Potency result was “inactive”. As for `COc1ccc(CNC(=O)N2CC3CN(C)CC(C2)O3)cc1`, the Potency result is “inactive”.

As to `O=C1NCCCCCCN(Cc2ccncc2)[C@@H]2CN(C(=O)NCCc3ccccc3)CC[C@@H]12`, the Potency entry was “inactive”. As for `N#Cc1ccc(CN2CCC[C@H]2c2nc(-c3ccc(F)cn3)no2)cc1`, the Potency entry was “inactive”. Turning to `O=C(c1ccc(Cn2cccn2)o1)N1CCn2nc(C(O)CO)cc2C1` (configuration not stated), the Potency result is “inactive”. The same measure for `COc1ccc(CC(=O)N2CCC(Cc3nc(-c4cnccn4)no3)CC2)cc1Cl`: “inactive”; for `COc1ccc(-n2nc(C)c([C@@H]3C=C[C@@H](NC(=O)Nc4ccccc4)C3)c2C)cc1`: 50.1 µM (active); for `CNC(=O)[C@@H]1CN(C(=O)Cn2c(=O)oc3ccccc32)C[C@H]1c1n[nH]c(C)n1`: “inactive”. Regarding `CC(=O)N1CCC([C@@H]2CN(Cc3cc(F)c(F)cc3F)C[C@H]2CO)CC1`, the Potency entry was “inactive”. Turning to `CC(C)CNC(=O)c1nc2sccn2c1-c1ccncc1`, the Potency entry is “inactive”. For `CC(C)Cc1ccc(CN2CCC3(CC2)Cc2ccccc2CNC3=O)cc1`, the Potency was 22.4 µM (active).

Turning to `CC(C)CN1CCN(C2CCOC3(CCN(S(=O)(=O)c4cccs4)CC3)C2)CC1` (configuration not stated), the Potency result is “inactive”. Regarding `COc1ccc(-c2ccccc2C(=O)N2CCC(NC(=O)Cc3ccc(F)cc3)CC2)nn1`, the Potency entry is “inactive”. On to `Cn1ncc2c(C(=O)NCc3ccccc3)cc(-c3ccc(C(F)(F)F)cc3)nc21`, for which the Potency was 79.4 µM (active). On to `Cc1oc2c(c1C(=O)NC1CCN(C)CC1)CN(C)CC2`, for which the Potency result was “inactive”. `CCN1C(=O)COC[C@@H]1C(O)c1ccc(NC(=O)Cc2ccc(OC)cc2)cc1` (some centres not stated): the Potency entry is “inactive”. Take `COCCNC(=O)c1ccc2nnc(-c3cccc(C(F)(F)F)c3)n2c1`: the Potency entry was “inactive”. For `Cc1cccc(-c2cc(C3CCN(S(=O)(=O)c4cccc(C#N)c4)CC3)[nH]n2)c1`, the Potency was 25.1 µM (active). `N[C@@H]1CCN(Cc2cccc(Oc3ccc(F)cc3)c2)C[C@H]1O`: the Potency was 79.4 µM (active).

In the case of `CN1C[C@@H](NC(=O)c2ccc(C#N)cc2)C[C@H]1c1nc(-c2ccc(OC(F)(F)F)cc2)no1`, the Potency is 22.4 µM (active). Turning to `Cn1ccc(C(=O)N2C[C@H]3CN(C4CCOCC4)C[C@@]3(C(=O)O)C2)n1`, the Potency result is “inactive”. Take `CSc1ccc(CNC(=O)c2cc3c(N4CCSCC4)nc(C)cn3n2)cc1`: the Potency entry was “inactive”. Turning to `COc1cccc(S(=O)(=O)N2CCC(n3cnnc3C3CC3)CC2)c1`, the Potency entry was “inactive”. The same measure for `O=C(Cc1cc(F)c(F)c(F)c1)N1CCC(Cc2cccc(CO)c2)C1` (configuration not stated): “inactive”. For the molecule `Cc1cccc(OCC(=O)N2CCC[C@H]2c2nc(-c3ccccc3)no2)c1`, the Potency entry is “inactive”. As to `COCCNC(=O)[C@@H]1C[C@H](Oc2ccccc2)CN1C(=O)c1ccccn1`, the Potency entry was “inactive”. In the case of `O=C(Cn1c(=O)oc2ccccc21)NC1CCc2nn(CC3CC3)c(=O)n2CC1` (configuration not stated), the Potency result is “inactive”. Regarding `COc1ccc(OC)c(CNC(=O)CC2C(=O)NCCN2CC=C(C)C)c1` (configuration not stated), the Potency result is “inactive”. On to `Cn1nc(C(=O)N2CCC(N3C(=O)C(O)C34CCCCC4)CC2)c2ccccc21` (configuration not stated), for which the Potency entry was “inactive”.

Consider `Cc1ccc(CN2CCOCCNC(=O)CC2)o1`, for which the Potency entry was “inactive”. On to `O=C(C1CCOCC1)N1CCOC[C@H](Oc2ccccc2)C1`, for which the Potency entry was “inactive”.

With `CC(C)CNC(=O)C1Cn2cccc2C(=O)N1CC(C)C` (configuration not stated), the Potency result is “inactive”. With `O=C(c1ccoc1)N1CCOc2ccc(CN3CCc4ccccc4C3)cc2C1`, the Potency is 39.8 µM (active). Turning to `COc1ccc(C(=O)N2CCCC2C(=O)N2CCCC2c2nc3ccncc3[nH]2)cc1` (configuration not stated), the Potency entry was “inactive”. The same measure for `CN(C)CCNC(=O)[C@H]1C[C@@](C)(C(=O)O)N(C)[C@H]1c1ccc(Cl)cc1`: “inactive”.

Take `CCCNC(=O)CCC1CCN(C(=O)c2ccc(C)cc2)CC1`: the Potency entry was “inactive”.

Take `CN(Cc1ccccc1)C(=O)C[C@@H]1O[C@H](CNS(=O)(=O)c2ccc(Cl)cc2)[C@@H](O)[C@H]1O`: the Potency result was “inactive”. The value for `COCCNC(=O)C1CCCN(Cc2cccc(-c3cccs3)c2)C1` (configuration not stated) was “inactive”; that for `O=C(O)[C@@H]1CN(C(=O)CCCn2cncn2)C[C@H]1c1ccc2c(c1)OCO2` was “inactive”; that for `NCc1ccc(-c2cncnc2)cc1` was “inactive”. For the molecule `Fc1ccc(CN2CC(Oc3ccc(F)cc3F)C2)cc1`, the Potency entry is “inactive”.

For `Cc1nc(N2CCC(NCCNc3ccncc3C)CC2)c2ccsc2n1`, the Potency was 35.5 µM (active). Consider `COc1ccc(-c2nc3c(c(=O)[nH]2)CCN(C(=O)Cc2ccc(OC)c(Cl)c2)C3)cc1`, for which the Potency result was “inactive”. The value for `COc1ccc(C(=O)NCCC2CCN(C(=O)Nc3cc(F)ccc3F)CC2)cc1` was “inactive”; that for `CC(=O)N1CCC(NC[C@H]2O[C@H](Cc3cc(-c4cccc(O)c4)on3)CC[C@@H]2O)CC1` was “inactive”.

On to `O=C(COc1ccc(F)cc1)N1CCC2(CC1)NCCc1c2[nH]c2ccccc12`, for which the Potency was 44.7 µM (active).
